Source: PubChem BioAssay

experiment: TLR3 IRF3 reporter activation blockers – cell-based, poly I:C stimulus, luciferase, 10K MLSCN set, primary screen (AID 602277); conditions: HEK293-TLR3 RL24 IRF3 luciferase reporter, at 10 µM, hits give high values;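 active = inhibition of the reporter signal at or above 50%; inactive = inhibition below 50%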

inhibition, inactive:
COc1ccc(C(CNC(=O)c2cc(C)oc2C)N2CCOCC2)cc1 (centres undefined) 15.8%
O=C(CSc1ccc2nnc(-c3ccccc3)n2n1)N1CCN(c2ccccc2)CC1 3.8%
O=C1NC(=O)C(CC(=O)N(Cc2ccco2)C2(C(=O)NC3CCCC3)CCCCC2)N1 (centres undefined) 18.4%
O=C(NCc1cccs1)c1cc2c(s1)CCCC2 -105%
O=C(c1ccc(-c2ccccc2)cc1)N1CCN(c2ncccn2)CC1 28.8%
Cc1noc(/C=C/N(C)C)c1S(=O)(=O)N1CCCC(C(=O)N2CCc3ccccc32)C1 (centres undefined) 45.3%
Cc1cccnc1NC(=O)CCCN1C(=O)c2ccccc2C1=O 10.4%
O=C1CC(c2ccccc2)CC(O)=C1C=NCCN1CCOCC1 (centres undefined) 31.4%
CCCCNC(=O)c1nc2ncc(Br)cn2n1 22.4%
COc1ccc(NC(=O)C(C)NS(=O)(=O)c2ccc(NC(C)=O)cc2)cc1Cl (centres undefined) 7.34%
CCOc1cc(NC(=O)c2ccco2)c(OCC)cc1NC(=O)Cc1cccc(OC)c1 -45.9%
COc1ccccc1Nc1nc2ccccc2[nH]1 -54.9%
CCN1CCN(c2ncnc3c2cnn3-c2ccc(C)cc2C)CC1 18.9%
Cn1c(=O)[nH]c(=O)c2c1nc(NCCCn1ccnc1)n2Cc1cccc(Br)c1 26.1%
CN1CCN(C(=O)C2CCN(S(=O)(=O)c3ccc4c(c3)oc(=O)n4C)CC2)CC1 23.9%
CN(c1ccccc1C(N)=O)S(=O)(=O)c1ccccc1 22.7%
COCC(=O)N(C)c1nnc(-c2ccccn2)s1 -17.6%
CCOC(=O)C1CCCN(C(=O)c2sc3nc(-c4ccccc4)cn3c2C)C1 (centres undefined) -120%
Cc1cc(C)nc(NC(=O)c2c(-c3c(Cl)cccc3Cl)noc2C)n1 7.12%
O=C(Nc1cnn(C23CC4CC(CC(C4)C2)C3)c1)c1cnn2c(C(F)(F)F)cc(-c3ccco3)nc12 -44.9%
O=C(O)c1cccn2c(=O)c3ccccc3nc12 6.83%
CC(C)Cn1c(N)c(C(=O)NCc2cccs2)c2nc3ccccc3nc21 -0.686%
CCCS(=O)(=O)N1CCN(C(=O)c2cccs2)CC1 3.31%
Cc1nc(C)c(C(=O)C2=C(O)C(=O)N(CCN3CCOCC3)C2c2ccco2)s1 (centres undefined) 6.93%
Cc1ccc(S(=O)(=O)N2C(=O)CCC2C(=O)Nc2ccc3c(c2)OCCO3)cc1 (centres undefined) 27.4%
COc1cccc(C2=NOC(C(=O)N3CCc4ccccc4C3)C2)c1 (centres undefined) -15%
Cc1ccccc1C1CC(c2ccccc2)Nc2ncnn21 (centres undefined) 15.7%
O=S(=O)(c1cccc2nsnc12)N1CCN(c2ncccn2)CC1 31.3%
CCN(CC)S(=O)(=O)c1cccc(-c2nnc(SCC(N)=O)n2CCc2ccccc2)c1 11.1%
O=C(O)c1cc(Cl)c(Cl)cc1C(=O)N1CCCC1 22.8%
Cc1cccc(N2C(=O)CC(N3CCN(c4cccc(C(F)(F)F)c4)CC3)C2=O)c1 (centres undefined) 36.4%
COCCN(CCOC)c1ncnc2c1cnn2-c1ccccc1 -50.6%
Cc1csc(NC(=O)C2CCCO2)n1 (centres undefined) 17.7%
COC(=O)c1cc2oc(C)cc2n1CC(=O)Nc1ccc(C)c(C)c1 4.84%
CCOc1ccc2nc(NC(=O)C3CCCN(S(=O)(=O)c4c(C)noc4C)C3)sc2c1 (centres undefined) -47.9%
Cc1ccccc1-n1nnnc1SCC(=O)Nc1ccc(S(=O)(=O)N2CCCC2)cc1 24.1%
Nn1cnnc1SCC(=O)Nc1ccc2c(c1)OCCO2 -17%
CCN(CC)S(=O)(=O)c1ccc(F)c(C(=O)NCCC(C)C)c1 -20.2%
CCc1ccc(NC(=O)C2CC(=O)N(C(C)C)C2)cc1 (centres undefined) 0.245%
